From PubChem BioAssay
Hits are enriched below; roughly 1.7% of the tested compounds scored in any of these assays.
Giardia killer – Giardia lamblia killing; activity change, % at 7.66 µM, hits read low; Giardia lamblia trophozoite viability; AID 540267; hit rate 0.15% among 340,000; in the data active = activity change below about -80%; inconclusive = between about -30% and that limit;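 note: parasites exposed to compound for two days anaerobically before the ATP read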
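Each well holds 100 Giardia trophozoites and compound. After two days (48 hrs) at 37 deg C in anaerobic conditions, ATP is quantified by luminescence.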
KCNH2 3.1 block – KCNH2 3.1 (human) potassium channel inhibition | U2OS KCNH2 3.1, thallium flux FluxOr; hits give low values | activity change, % (tested at about 1.8 µM) | hit rate 0.95% among 340,000;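 active = maximum activity change below -70%; inconclusive = maximum activity change from -70% to -50%; inactive = maximum activity change above -50%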;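 note: thallium influx rate constant from kinetic fluorescence after stimulation buffer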
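Measured as rate of thallium-driven FluxOr signal in transduced U2OS cells carrying the 3.1 channel, read kinetically for 2 min upon stimulation; values are rate constants scaled to DMSO control wells.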
USP1 inh – USP1/UAF1 (human) deubiquitinase inhibition | O94782 | recombinant USP1/UAF1, Ub-Rhodamine cleavage fluorescence | Potency, µM (doses to about 57.1 µM), hits mostly inhibitors | hit rate 0.23% among 390,000 | AID 743255; active = well fitted inhibition curve with a large enough effect; inconclusive = small, poorly fitted or top-dose-only effect; inactive = no such curve, though single readings can be large or run the other way; note: nearly all actives have a fitted effect of over 60% in size
Target sequence (O94782 whole entry, looked up): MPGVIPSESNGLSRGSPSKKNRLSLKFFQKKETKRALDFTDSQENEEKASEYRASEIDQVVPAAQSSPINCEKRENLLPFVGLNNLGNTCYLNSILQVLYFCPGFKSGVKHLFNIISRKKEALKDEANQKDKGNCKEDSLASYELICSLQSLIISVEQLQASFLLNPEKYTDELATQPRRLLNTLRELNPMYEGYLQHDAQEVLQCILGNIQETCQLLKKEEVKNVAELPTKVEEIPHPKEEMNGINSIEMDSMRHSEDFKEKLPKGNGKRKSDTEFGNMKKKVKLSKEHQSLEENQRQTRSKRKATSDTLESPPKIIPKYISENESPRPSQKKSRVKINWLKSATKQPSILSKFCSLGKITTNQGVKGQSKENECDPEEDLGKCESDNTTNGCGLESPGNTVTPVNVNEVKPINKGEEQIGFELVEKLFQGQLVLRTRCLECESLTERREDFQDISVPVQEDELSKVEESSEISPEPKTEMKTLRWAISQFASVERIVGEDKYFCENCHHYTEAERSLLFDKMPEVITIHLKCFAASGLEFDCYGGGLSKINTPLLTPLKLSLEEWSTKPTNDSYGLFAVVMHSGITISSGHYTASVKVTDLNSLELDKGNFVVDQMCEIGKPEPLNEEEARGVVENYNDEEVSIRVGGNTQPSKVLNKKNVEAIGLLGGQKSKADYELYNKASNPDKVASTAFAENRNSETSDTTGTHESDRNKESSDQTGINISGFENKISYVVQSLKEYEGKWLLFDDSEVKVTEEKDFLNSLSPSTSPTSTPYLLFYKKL
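High-throughput fluorogenic screen: 1nM USP1/UAF1 complex, Ub-Rho substrate 150nM final, 50mM HEPES pH 7.8 with 0.5mM EDTA, 0.1 mg/ml BSA, 1mM TCEP and 0.01% Tween-20.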
hERG WT inh – KCNH2 (human, wildtype) channel inhibition | Q12809 | U2OS, BacMam KCNH2, thallium flux FluxOr; hits give low values | hit rate 0.37% among 340,000 | activity change, % at 1.84 µM;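 active = maximum activity change below -70%; inconclusive = maximum activity change between -70% and -50%; inactive = maximum activity change above -50%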
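U2OS cells were transduced with wild-type KCNH2 virus (2.03 x 10^8 / mL) for 4 h at room temperature, then cultured overnight at 37 C. Thallium flux was read with FluxOr dye. Rate constants were normalized to DMSO controls.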
Coupling enz – coupling enzyme interference in Giardia aldolase counter-screen; hit rate 0.67% among 290,000; activity change, negative = inhibition, % at 58.2 µM, hits read low; coupling enzyme system counterscreen, AmpLite Red fluorescence; AID 2472; in the data active = activity change below about -30%
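Fluorescence at 525 nm excitation and 598 nm emission measured inhibition of the coupled detection system without aldolase. Compounds (at 57.5 uM final) were preincubated 10 min at room temperature with coupling enzyme reagent before a 20 min substrate/AmpLite Red step.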
A number is an active result; n = inactive; u = inconclusive; x = no result given; ! = a repeat was not active.

SMILES	Giardia killer	KCNH2 3.1 block	USP1 inh	hERG WT inh	Coupling enz
Cc1ccc2cccc(Oc3ncnc4scc(-c5ccc(Cl)cc5)c34)c2n1	n	n	14µM	n	n
COc1cccc(CNC(=O)Cn2ncn3nc(-c4cccs4)cc3c2=O)c1OC	x	x	n	x	x
O=C(Nc1cccc(-c2cccc(Cl)c2)c1)C1CCN(Cc2ccccn2)CC1	n	-72	n	u	x
N#C/C(=C\c1ccc(Cl)cc1)C(=O)NC1CC1	n	n	n	n	x
N#C/C(=C\c1ccccc1C(F)(F)F)C(=O)Nc1ccccc1	n	-177	n	n	n
O=C(O)c1cccc(C(=O)O)n1	x	x	x	x	-80
Cc1ccc(N(Cc2cccs2)C(=O)c2ccc(Br)o2)cc1	x	x	n	x	x
COc1cc2c(cc1OC)C1O[C@](CCCCN3C(=O)c4ccccc4C3=O)(C2)OC2=C1C(=O)c1ccccc1C2=O	x	x	x	x	n
COc1ccc(Cl)cc1-n1cc(-c2ccccc2)nc1SCC(=O)Nc1ccc(C)cc1	x	x	n	x	x
CCCOc1ccc(/C(O)=C2/C(=O)C(=O)N(CCCN3CCOCC3)C2c2ccncc2)cc1 (configuration not stated)	x	x	x	x	-62
CCN(CC)CCNC(=O)c1ccc2c(c1NCCO)C(=O)c1ccccc1C2=O	n	n	n	n	-31
COc1ccc(-n2nnnc2C2CCN(S(=O)(=O)c3cccc(C(F)(F)F)c3)CC2)cc1	x	x	n	x	x
COCCn1c(=O)c(-c2ccc(Cl)cc2)nc2cnc(N3CCNCC3)nc21	x	x	x	x	n
O=C(NCCNC(=O)c1ccccc1Br)c1ccccc1Br	n	-114	n	n	n
COC(=O)c1ccc(OC(=O)CS(=O)c2ccccc2[N+](=O)[O-])cc1 (configuration not stated)	n	n	n	n	n
O=C(c1ccccc1Cl)N(C(=O)c1ccccc1Cl)c1nccc(-c2cccs2)n1	n	n	n	n	-42
COc1ccc(CN2CC[C@H]3C=CCc4cccc(c43)C2)cc1	n	-84.8	n	n	x
CCc1cc2c(=O)n(Cc3ccco3)c(SCC(=O)NC3CCS(=O)(=O)C3)nc2s1 (configuration not stated)	n	n	n	n	n
O=C(c1ccc([N+](=O)[O-])o1)N1CCc2ccccc21	-88.1	n	n	n	n
C[C@H](CO)N1C[C@H](C)[C@@H](CN(C)Cc2cccc(C(F)(F)F)c2)OCc2cnnn2CCCC1=O	x	n	u	n	x
O=C(/C=C\c1ccccc1)Nc1ccc(NC(=O)c2ccco2)cc1	n	-80	n	n	n
Cc1cc(C)nc(NC(=NCCc2c[nH]c3ccccc23)NC(=O)C(C)(C)C)n1	n	-88	n	n	n
CCOC(=O)c1c(C)oc2c1c(CN1CCN(C(=O)OCC)CC1)c(O)c1ccccc12	n	n	n	n	n
Cc1ccc(-c2cc(C(=O)NCCc3ccc(S(N)(=O)=O)cc3)c3ccccc3n2)cc1	n	n	n	n	n
CCCN1C(=O)S/C(=C/c2ccc(N3CCOCC3)o2)C1=O	n	n	28µM	n	-48
SMILES	Giardia killer	KCNH2 3.1 block	USP1 inh	hERG WT inh	Coupling enz
CC1=C(C(N)=O)C(c2ccccn2)n2nc(-c3ccccc3Cl)nc2N1 (configuration not stated)	n	-170	n	-146	n
CCCn1c(CCC(=O)Nc2ccc(C)c(Cl)c2)nc2cccnc21	x	x	n	x	x
CC[C@H](C)[C@H](NC(=O)[C@H](CC(=O)O)NC(=O)[C@H](CC(C)C)NC(=O)[C@H](NC(C)=O)C(c1ccccc1)c1ccccc1)C(=O)N[C@H](C(=O)N[C@@H](Cc1c[nH]c2ccccc12)C(=O)O)[C@@H](C)CC	x	x	x	x	n
N#CC1=C(N)SC(N)=C(C#N)C1c1ccoc1	x	x	x	x	-39
CCN1CCN(c2oc(COc3ccc(-c4ccccc4)cc3)nc2C#N)CC1	n	-71	n	n	n
CCn1c(/C=C/N(C(C)=O)c2ccccc2)[n+](CC)c2ccc(Cl)cc21	n	n	n	n	n
Cc1ccc(CN2CCN(Cc3ccccn3)CC2CCO)cc1 (configuration not stated)	n	x	n	n	n
CCc1ccc(C(=O)COC(=O)C(Cc2c[nH]c3ccccc23)NC(=O)c2ccc(Br)cc2)cc1 (configuration not stated)	x	x	n	x	x
O=S(=O)(Oc1ccccc1/C=N/n1cnnc1)c1ccccc1	n	n	n	n	-49
COc1ccc2[nH]c(=O)c(CNc3ccccc3C)cc2c1	n	n	n	n	n
NC(=O)CCCn1c(C(=O)c2ccc(Cl)cc2)c2ccc([N+](=O)[O-])cc2[n+]1[O-]	-87.1	n	n	n	x
O=C(O)CCC/C=C\C[C@@H]1[C@@H](CC[C@@H](O)CCc2ccccc2)[C@H](O)C[C@@H]1O	x	x	x	x	n
C=CCn1cc(CN2CCC(C(=O)Nc3cccc(-c4cccc(F)c4)c3)CC2)c(C)n1	n	n	n	n	x
Cc1ccc2nsnc2c1NC(=S)NC(=O)c1ccco1	n	n	n	n	-45
CCOc1cc(C(=O)NCCc2ccc(S(N)(=O)=O)cc2)cc(OCC)c1OCC	n	-90	n	n	n
COc1ccc(-n2ncc(C(=O)Nc3ccc(C)cc3Cl)c2C2CCN(C(=O)OC(C)(C)C)CC2)cc1	x	x	n	x	x
COc1ccc(OC)c(/C=N/c2oc(-c3ccco3)c(-c3ccco3)c2C#N)c1	n	n	n	n	-44.1
Cc1c(C=O)c2ccccc2n1CC(=O)NCc1ccc2c(c1)OCO2	n	-389.7	n	n	n
Cc1ccc(S(=O)(=O)NC2=C(N3CCN(c4ccccc4F)CC3)C(=O)c3ccccc3C2=O)cc1	n	n	n	n	n
C/C(CC(=O)Nc1ccccn1)=N\NC(=O)c1ccc([N+](=O)[O-])cc1Cl	n	n	n	n	n
CCOCCCNC(=S)N1CCC(C(=O)c2ccc3c(c2)OCCO3)CC1	n	-169.7	n	n	n
CCOCCCN(C)C1CCN(C(=O)c2oc3ccccc3c2NC(=O)c2ccc([N+](=O)[O-])cc2)CC1	n	-82	n	-122	x
CN(C)c1ccc(/C=C2\CCCc3c2nc2ccccc2c3C(=O)O)cc1	n	n	n	n	n
COCCN=c1scc(-c2ccco2)n1/N=C/c1ccc(O)c(O)c1O	n	n	u	n	-50.6
CCC(C)(C)n1nnnc1C(c1ccc2ncccc2c1)N1CCN(c2nc3ccccc3s2)CC1 (configuration not stated)	n	-90	n	n	n
O=C(c1ccc2c(c1)OCCO2)C1CCN(C(=O)c2ccc(F)cc2)CC1	n	n	n	-158.9	n
COc1cc2c(cc1OC)CN(C(=O)c1ccc([N+](=O)[O-])o1)CC2	u	n	u	n	n
COc1ccc(/C=C2\CCCc3c2nc2ccccc2c3C(=O)O)cc1OC	x	x	x	x	-33
COc1ccc(-c2cn3c(n2)sc2cc(C(=O)Nc4cc(Cl)ccc4C)ccc23)cc1	x	x	n	x	x
